Only some compounds are listed: those with a hit (about 4.7% of all), similar ones and a draw of the others.
HSP90 refold inh: HSP90 refolding inhibition in rabbit reticulocyte lysate | luciferase refolding luminescence, 3 h | inhibition, % at 5.6 µM | 290,000 tested, 0.91% active;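 active = inhibition above the screen-wide mean plus 3 SD, computed separately per campaign, cut at about 16% in these data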;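 note: 0% = DMSO wells and 100% = 60 µM geldanamycin wells; inhibitors lower the luminescence because luciferase stays unfolded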
HSF-1 act: increases HSF-1 driven luciferase reporter signal; NIH3T3-HGL HSF-1 luciferase reporter, MG132, 8 h; 100% = twice DMSO control signal; activation, % at 9 µM; 300,000 tested, 1.7% active;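 active = mean replicate activation of at least 50% with a set share of replicates each reaching 50%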;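 note: 0% = median of the neutral control wells and 100% = twice that signal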
HSF1 inhib: HSF1 inhibition | 300,000 tested, 0.77% active | AID 2098 | NIH3T3-HGL HSE-luciferase, MG132-induced, luminescence 8 h; hits give low values | activity change, negative = inhibition, % at 7.5 µM (by protocol);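 active = more than half of replicate wells show activity change below -50%, luminescence cut by over half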;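 note: luciferase reports HSF-1 transcriptional activity via heat shock element; 0% = median of DMSO wells and -100% = zero luminescence signal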
EBV LMP1 NFkB: inhibitors of Epstein-Barr LMP1-induced NF-kappaB reporter; inhibition, % at 12.5 µM; LMP1-induced NF-kappaB luciferase reporter cells, luminescence; 350,000 tested, 0.69% active; in the data active = inhibition above about 41%;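 note: 0% = neutral control wells and 100% = reference inhibitor control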
TWEAK Fn14 block: blocks TWEAK-Fn14 interaction in a reporter cell assay; TWEAK-stimulated Fn14 reporter cells, luciferase luminescence, 8 h; inhibition, % at 10 µM; 360,000 tested, 2% active; AID 1159606; in the data active = inhibition above about 50%
TROY NFkB inh: inhibitors of TROY-dependent NF-kB signaling | 360,000 tested, 0.98% active | inhibition, % at 10 µM | Q293 LMP1-TROYcd NF-kB luciferase reporter, 4 h;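 active = compounds whose plate-normalised and pattern-corrected inhibition of the luciferase reporter signal at the single screening dose is 50% or more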
The depositor's hits bear a star.

What do the screens show for `O=C(Cn1nnc(-c2ccccc2)c1COc1ccc2ccccc2c1)NCC1CC1`?
TWEAK Fn14 block: 15.2; TROY NFkB inh: 6.0

Results for O=C(Nc1ccccc1)c1nc[nH]c1C(=O)NCCCCCCNC(=O)c1[nH]cnc1C(=O)Nc1ccccc1 ?
EBV LMP1 NFkB: -13.2; TWEAK Fn14 block: 68.5*; TROY NFkB inh: 25.8

Results for CN(C)C(=O)N1CCN(S(=O)(=O)c2ccc3ccccc3c2)CC1 ?
HSP90 refold inh: -1.5; HSF-1 act: -0.8; HSF1 inhib: -2.7; EBV LMP1 NFkB: -0.1; TWEAK Fn14 block: 101.1*; TROY NFkB inh: -8.5

How did CN(C)S(=O)(=O)c1cccc(NC(=O)c2cccc(S(=O)(=O)N3CCc4ccccc43)c2)c1 do in these assays?
EBV LMP1 NFkB: 7.8; TWEAK Fn14 block: 60.3*; TROY NFkB inh: 34.7

What do the screens show for `Cc1cccc(N2CCN(Cc3nc(-c4ccccc4Cl)oc3C)CC2)n1`?
HSP90 refold inh: -1.1; HSF-1 act: -69.7; HSF1 inhib: -60.0*; EBV LMP1 NFkB: 8.9; TWEAK Fn14 block: -10.2; TROY NFkB inh: 6.8

What do the screens show for `CC1(c2ccccc2)CC(C)(C)N2C(=O)C3(C(C#N)=C(N)Oc4cc(O)ccc43)c3cccc1c32` (stereo not given)?
HSP90 refold inh: 3.9; HSF-1 act: 41.0; HSF1 inhib: 27.4; EBV LMP1 NFkB: 4.7; TWEAK Fn14 block: 56.6*; TROY NFkB inh: 32.7

What do the screens show for `COc1cc(O)c(C(=O)/C=C/c2ccccc2)c(OC)c1`?
HSP90 refold inh: 2.7; HSF-1 act: 107.4*; HSF1 inhib: 125.0; EBV LMP1 NFkB: -2.4; TWEAK Fn14 block: 73.6*; TROY NFkB inh: -8.8

Results for O=C1NC[C@@H](CCCCN2CCN(Cc3ccccc3)C(=O)C2=O)N(Cc2ccccc2)C1=O ?
TWEAK Fn14 block: 14.3; TROY NFkB inh: 10.6

Results for O=C(NNc1nc2ccc(Cl)cc2s1)c1cc(-c2cccs2)nc2ccccc12 ?
HSP90 refold inh: 0.0; HSF-1 act: 23.8; HSF1 inhib: 3.0; EBV LMP1 NFkB: 27.2; TWEAK Fn14 block: 58.1*; TROY NFkB inh: 39.1

Results for Cc1ccc(SCc2c(C#N)c3ccccc3n2C)cc1 ?
HSP90 refold inh: 0.8; HSF-1 act: 34.5; HSF1 inhib: 1.1; EBV LMP1 NFkB: -6.4; TWEAK Fn14 block: -0.5; TROY NFkB inh: -52.1

How did COc1ccc(OC)c(N2C(=O)c3ccccc3C2c2nnnn2-c2ccc3c(c2)OCCO3)c1 (stereo not given) do in these assays?
TWEAK Fn14 block: 1.3; TROY NFkB inh: -15.0

What do the screens show for `O=C(O)c1ccc(NC2=C/C(=N/S(=O)(=O)c3cccs3)c3ccccc3C2=O)cc1`?
EBV LMP1 NFkB: -5.7; TWEAK Fn14 block: 98.2*; TROY NFkB inh: 59.6*

What do the screens show for `O=C(NCc1cccc(C(F)(F)F)c1)c1csc(COCCO)n1`?
TWEAK Fn14 block: 0.2; TROY NFkB inh: 2.3

Results for CC1CCCC(NC(=O)CSc2nnc(-c3cccnc3)n2N)C1C (stereo not given) ?
EBV LMP1 NFkB: 7.3; TWEAK Fn14 block: 2.1; TROY NFkB inh: 2.2

Results for O=C(CN1CCN(C(C(=O)Nc2cc(C(F)(F)F)ccc2Cl)c2ccccc2)CC1)NC1CC1 (stereo not given) ?
EBV LMP1 NFkB: -11.8; TWEAK Fn14 block: 10.9; TROY NFkB inh: 25.3

Results for Cc1cccc(-n2ncc3c(N4CCCC4)ncnc32)c1 ?
HSP90 refold inh: 6.3; HSF-1 act: 18.4; HSF1 inhib: 1.2; EBV LMP1 NFkB: 7.3; TWEAK Fn14 block: 57.2*; TROY NFkB inh: 21.8

What do the screens show for `Cc1cccc(NC(=S)NCc2ccccn2)c1`?
HSP90 refold inh: -1.2; HSF-1 act: 45.6; HSF1 inhib: 32.9; EBV LMP1 NFkB: -17.8; TWEAK Fn14 block: -10.0; TROY NFkB inh: -39.3

Assay outcomes (PubChem BioAssay)
